Reference: PubChem BioAssay AID1159580 (chemical genetic matrix, 2015)
In all, about 5,500 compounds went through this assay and about 2,000 (36%) were called active. Roughly 18% stayed inconclusive and do not appear here. Rule as the data show it: active = normalized growth mostly below about 0.91 (no sharp cut-off); inconclusive = no clear call, values can overlap the other calls; inactive = mostly above about 0.92. The list shows a part of the results.

Assay: chemical genetic growth profiling, strain panel (AID 1159580);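 also: tested at 20 µM; growth read once vehicle control cultures reached saturation at 30 °C; 1 = growth at the plate median or of vehicle wells; lower values mean less growth of the strain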
Conditions: S. cerevisiae deletion strains, growth OD

Measured: normalized growth

COC(=O)[C@@H](N)CCCN=C(N)N[N+](=O)[O-]
inactive: locus YAL013W, strain DEP1, active compounds read low 0.999 | locus YAL040C, strain CLN3, active compounds read low 1 | locus YCL061C, strain MRC1 (second series), active compounds read low 1 | locus YDR150W, strain NUM1, active compounds read low 1.01 | locus YDR363W, strain ESC2, active compounds read low 1.01 | locus YER002W, strain NOP16, active compounds read low 0.991 | locus YGR078C, strain PAC10, active compounds read low 1.01 | locus YMR307W, strain GAS1, active compounds read low 0.986 | locus YNL175C, strain NOP13, active compounds read low 1 | locus YNL197C, strain WHI3, active compounds read low 0.994 | locus YNL224C, strain SQS1, active compounds read low 1 | locus YNL322C, strain KRE1, active compounds read low 1.02 | locus YOR083W, strain WHI5 (second series), active compounds read low 1
